Data taken from PubChem BioAssay.
Activity calls are given as the source filed them.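 The calls were made as follows, unless noted: active = fluorescence ratio normalized to control raised more than 50% in primary screen plus both repeat runs; inactive = the rest.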

System: TRPC4 beta (transient receptor potential cation channel C4), mouse
Experiment: activators of mouse TRPC4 channel, confirmation, cell-based, Fluo4 calcium, HEK293 TRPC4beta/mu-opioid, duplicates, 10 µM (AID 2426)
Details: Fluo4 calcium fluorescence, at 10 µM

Row | SMILES | outcome
1 | Cc1ccccc1Cn1c(=N)n(CC(O)c2ccco2)c2ccccc21 (stereo not drawn) | inactive
2 | CN1CCN(c2ccc(NC(=O)c3ccc(-c4ccc(Cl)cc4)o3)cc2)CC1 | inactive
3 | COc1cc(C(F)(F)F)nc2c(Br)c(C(C)(C)C)nn12 | inactive
4 | Clc1cccc(C[n+]2cc(-c3ccccc3)n3c2CCC3)c1 | inactive
5 | COC(=O)c1ccc(CSc2nc3ccccc3c(=O)n2CC(C)C)o1 | inactive
6 | CN(C)c1ccc(NC(=O)CN2C3CCCC2CC(NC(=O)c2ccccc2)C3)cc1 (stereo not drawn) | inactive
7 | Cc1ccn2c(CNCCCn3cccn3)c(C(=O)N3CCCCCC3)nc2c1 | inactive
8 | O=C(O)c1ccc(N/N=C/c2ccc(-c3cccc(Cl)c3)o2)cc1 | inactive
9 | NS(=O)(=O)c1ccc(CCNCc2ccccc2OCc2ccc(Cl)cc2)cc1 | inactive
10 | CCCCn1c(NCCO)nc2ccccc21 | inactive
11 | CCCOc1ccc(-c2nc(SCc3ccccc3)[nH]c(=O)c2C#N)cc1OC | inactive
12 | NC(=O)c1nsc(C(=O)N(Cc2ccccc2Cl)C(C(=O)NCC2CCCO2)c2ccc(O)cc2)c1N (stereo not drawn) | inactive
13 | N#Cc1cccc2c1-c1ccccc1/C2=N/NC(N)=O | inactive
14 | CCCn1c(NC(=O)c2ccc(Cl)c(S(=O)(=O)N3CCCC3)c2)nc2ccccc21 | inactive
15 | CCOC(=O)C(C)Sc1nc2c(c(=O)[nH]c(=O)n2C)n1Cc1ccc(Cl)cc1 (stereo not drawn) | inactive
16 | OCCNc1nc2ccccc2n1CCN1CCCCC1 | inactive
17 | Cc1cc(N2CCC(C)CC2)nc2cccc(O)c12 | inactive
18 | CCCN1C2=NCCN2c2cc(C)c(C)cc21 | inactive
19 | COc1ccc(C2NC(C(=O)O)Cc3c2[nH]c2ccccc32)cc1CN1CCN(c2ccc(F)cc2)CC1 (stereo not drawn) | inactive
20 | COc1cc(CNC2CCCC2)cc(Cl)c1OCc1ccc(F)cc1 | inactive

Row | SMILES | outcome
21 | CC1CCN(C(C)C(=O)Nc2ccccc2-c2ccccc2)CC1 (stereo not drawn) | inactive
22 | COc1cccc(C(=O)C2CCCN(Cc3cccn3-c3ccccn3)C2)c1 (stereo not drawn) | inactive
23 | N=c1c2c(n(Cc3ccccc3)c3c1CCC3)CCC2 | inactive
24 | OCC1(CCCc2ccccc2)CCN(Cc2cc(F)ccc2F)CC1 | inactive
25 | N#Cc1c(NC(=O)C2CC(Cl)=CCC2C(=O)O)sc2c1CCCCC2 (stereo not drawn) | inactive
26 | c1ccc2[nH]c(CCCCc3nc4ccccc4[nH]3)nc2c1 | inactive
27 | CN(C)CCN1C(=O)C2C(C(=O)Nc3cc(Cl)cc(Cl)c3)C3C=CC2(O3)C1C(=O)NC1CCCCC1 (stereo not drawn) | inactive
28 | CCc1cccc(OCC(=O)Nc2ccc(C(=O)O)cc2NC(=O)COc2cccc(CC)c2)c1 | inactive
29 | CCc1ccc2nc(N=C(N)N)nc(C)c2c1 | inactive
30 | C=CCOc1ccc(Br)cc1CNC(C)(C)CO | inactive
31 | O=c1c2ccccc2[nH]c(=S)n1CCN1CCN(Cc2ccccc2)CC1 | inactive
32 | CN(CC(=O)NC1CCCc2ccccc21)C1CCCCC1 (stereo not drawn) | inactive
33 | Cc1cc(C(=O)N/N=C\c2cc(C(C)(C)C)ccc2O)n[nH]1 | inactive
34 | CC1(C)CC2CC(C)(CN2C(=O)c2cc(-c3ccc(O)cc3)on2)C1 (stereo not drawn) | inactive
35 | OCC1(Cc2ccccc2)CCCN(Cc2cnn(-c3ccccc3)c2)C1 (stereo not drawn) | inactive
36 | CCOc1ccccc1CN1CCC(n2nccc2NC(=O)CCc2ccccc2)CC1 | inactive
37 | CCCOc1cccc(C(=O)NCCNC(=O)c2ccco2)c1 | inactive
38 | Brc1ccc(CN2C3=NCCCN3c3ccccc32)cc1 | inactive
39 | Cc1[nH]n(C)c(=O)c1C(=O)c1c(-c2c(Cl)cccc2Cl)noc1C | inactive

System: transient receptor potential cation channel C4 beta (TRPC4), mouse
Experiment: activators of mouse TRPC4 channel, confirmation, cell-based, second round, Fluo4, HEK293 TRPC4beta/mu-opioid, 1 µM (AID 2461;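 active = primary screen active and over 50% activation in each of two duplicate runs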)
Details: Fluo4 calcium fluorescence, at 1 µM

Row | SMILES | outcome
40 | Cc1ccccc1Cn1c(=N)n(CC(O)c2ccco2)c2ccccc21 (stereo not drawn) | inactive
41 | CN1CCN(c2ccc(NC(=O)c3ccc(-c4ccc(Cl)cc4)o3)cc2)CC1 | inactive
42 | COc1cc(C(F)(F)F)nc2c(Br)c(C(C)(C)C)nn12 | inactive
43 | Clc1cccc(C[n+]2cc(-c3ccccc3)n3c2CCC3)c1 | inactive
44 | COC(=O)c1ccc(CSc2nc3ccccc3c(=O)n2CC(C)C)o1 | inactive
45 | CN(C)c1ccc(NC(=O)CN2C3CCCC2CC(NC(=O)c2ccccc2)C3)cc1 (stereo not drawn) | inactive
46 | Cc1ccn2c(CNCCCn3cccn3)c(C(=O)N3CCCCCC3)nc2c1 | inactive
47 | O=C(O)c1ccc(N/N=C/c2ccc(-c3cccc(Cl)c3)o2)cc1 | inactive
48 | NS(=O)(=O)c1ccc(CCNCc2ccccc2OCc2ccc(Cl)cc2)cc1 | inactive
49 | CCCCn1c(NCCO)nc2ccccc21 | inactive
50 | CCCOc1ccc(-c2nc(SCc3ccccc3)[nH]c(=O)c2C#N)cc1OC | inactive
51 | NC(=O)c1nsc(C(=O)N(Cc2ccccc2Cl)C(C(=O)NCC2CCCO2)c2ccc(O)cc2)c1N (stereo not drawn) | inactive
52 | N#Cc1cccc2c1-c1ccccc1/C2=N/NC(N)=O | inactive
53 | CCCn1c(NC(=O)c2ccc(Cl)c(S(=O)(=O)N3CCCC3)c2)nc2ccccc21 | inactive
54 | CCOC(=O)C(C)Sc1nc2c(c(=O)[nH]c(=O)n2C)n1Cc1ccc(Cl)cc1 (stereo not drawn) | inactive
55 | OCCNc1nc2ccccc2n1CCN1CCCCC1 | inactive
56 | Cc1cc(N2CCC(C)CC2)nc2cccc(O)c12 | inactive
57 | CCCN1C2=NCCN2c2cc(C)c(C)cc21 | inactive
58 | COc1ccc(C2NC(C(=O)O)Cc3c2[nH]c2ccccc32)cc1CN1CCN(c2ccc(F)cc2)CC1 (stereo not drawn) | inactive
59 | COc1cc(CNC2CCCC2)cc(Cl)c1OCc1ccc(F)cc1 | inactive

Row | SMILES | outcome
60 | CC1CCN(C(C)C(=O)Nc2ccccc2-c2ccccc2)CC1 (stereo not drawn) | inactive
61 | COc1cccc(C(=O)C2CCCN(Cc3cccn3-c3ccccn3)C2)c1 (stereo not drawn) | inactive
62 | N=c1c2c(n(Cc3ccccc3)c3c1CCC3)CCC2 | inactive
63 | OCC1(CCCc2ccccc2)CCN(Cc2cc(F)ccc2F)CC1 | inactive
64 | N#Cc1c(NC(=O)C2CC(Cl)=CCC2C(=O)O)sc2c1CCCCC2 (stereo not drawn) | inactive
65 | c1ccc2[nH]c(CCCCc3nc4ccccc4[nH]3)nc2c1 | inactive
66 | CN(C)CCN1C(=O)C2C(C(=O)Nc3cc(Cl)cc(Cl)c3)C3C=CC2(O3)C1C(=O)NC1CCCCC1 (stereo not drawn) | inactive
67 | CCc1cccc(OCC(=O)Nc2ccc(C(=O)O)cc2NC(=O)COc2cccc(CC)c2)c1 | inactive
68 | CCc1ccc2nc(N=C(N)N)nc(C)c2c1 | inactive
69 | C=CCOc1ccc(Br)cc1CNC(C)(C)CO | inactive
70 | O=c1c2ccccc2[nH]c(=S)n1CCN1CCN(Cc2ccccc2)CC1 | inactive
71 | CN(CC(=O)NC1CCCc2ccccc21)C1CCCCC1 (stereo not drawn) | inactive
72 | Cc1cc(C(=O)N/N=C\c2cc(C(C)(C)C)ccc2O)n[nH]1 | inactive
73 | CC1(C)CC2CC(C)(CN2C(=O)c2cc(-c3ccc(O)cc3)on2)C1 (stereo not drawn) | inactive
74 | OCC1(Cc2ccccc2)CCCN(Cc2cnn(-c3ccccc3)c2)C1 (stereo not drawn) | inactive
75 | CCOc1ccccc1CN1CCC(n2nccc2NC(=O)CCc2ccccc2)CC1 | inactive
76 | CCCOc1cccc(C(=O)NCCNC(=O)c2ccco2)c1 | inactive
77 | Brc1ccc(CN2C3=NCCCN3c3ccccc32)cc1 | inactive
78 | Cc1[nH]n(C)c(=O)c1C(=O)c1c(-c2c(Cl)cccc2Cl)noc1C | inactive
